Measurements as given in PubChem BioAssay AID488839 (Broad Institute, 2010).
Out of some 330,000 compounds screened, about 35 (0.01%) were called active.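 Rule for the calls: active = highest replicate inhibition of at least 50% and at least 75% of replicates reaching 50%; inconclusive = only one of the two criteria met; inactive = both criteria failed.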 These entries were drawn from the full list.

Target: Cyclin-dependent kinase 5 (Homo sapiens) + Cyclin-dependent kinase 5 activator 1 (Homo sapiens) (UniProt Q00535+Q15078)
Test: inhibitors of human CDK5/p35 kinase, primary screen, biochemical, single concentration (AID 488839);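 note: plate controls were DMSO neutral control for no effect and GW8510 at 10 µM for full effect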
Details: Recombinant CDK5/p35, ADP-Glo luminescence, 60 min; at 10 µM; stronger effect = higher value

Cyclin-dependent kinase 5 (Homo sapiens) + Cyclin-dependent kinase 5 activator 1 (Homo sapiens), sequence (Q00535 whole entry, looked up): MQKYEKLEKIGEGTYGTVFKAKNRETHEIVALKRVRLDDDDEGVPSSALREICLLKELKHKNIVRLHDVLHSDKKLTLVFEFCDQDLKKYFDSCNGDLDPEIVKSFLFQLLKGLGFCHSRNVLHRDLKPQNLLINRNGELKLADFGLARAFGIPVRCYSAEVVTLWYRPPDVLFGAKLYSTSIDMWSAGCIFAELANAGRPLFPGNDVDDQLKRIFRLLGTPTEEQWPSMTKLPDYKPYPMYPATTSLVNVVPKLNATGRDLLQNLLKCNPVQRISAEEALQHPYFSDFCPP
Cyclin-dependent kinase 5 (Homo sapiens) + Cyclin-dependent kinase 5 activator 1 (Homo sapiens), sequence (Q15078 whole entry, looked up): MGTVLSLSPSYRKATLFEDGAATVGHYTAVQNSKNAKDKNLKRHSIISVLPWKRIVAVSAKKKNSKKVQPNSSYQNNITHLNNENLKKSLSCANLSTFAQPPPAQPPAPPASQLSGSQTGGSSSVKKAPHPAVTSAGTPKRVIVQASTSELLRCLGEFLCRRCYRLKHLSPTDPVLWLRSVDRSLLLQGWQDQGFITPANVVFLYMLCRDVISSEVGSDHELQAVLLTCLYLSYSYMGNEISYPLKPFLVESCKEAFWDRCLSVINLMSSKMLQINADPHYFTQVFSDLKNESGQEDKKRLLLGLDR

inhibition, inactive:
CC(C)[C@@H](C(=O)O)N(Cc1cccc(CN([C@H](C(=O)O)C(C)C)S(C)(=O)=O)c1)S(C)(=O)=O -2.67%
Cc1cc(-c2csc(N)n2)c(C)n1-c1ccccc1 0.604%
CCCN1C2=C(C(=O)CCC2)C(c2ccc(O)c(Br)c2)C2=C1CCCC2=O 2.42%
CC(Oc1cccc(Cl)c1)C(=O)Nc1ccc(S(=O)(=O)Nc2ncccn2)cc1 (centres undefined) -1.05%
COc1cc(OC)cc(-c2c(C#Cc3ccsc3)c3cc(-c4ccc(OC)cc4F)ccc3n2C)c1 2.95%
O=C1COc2ccc(S(=O)(=O)NCCc3ccc(Cl)cc3)cc2N1 -4.51%
Cc1cccc(N2O[C@H]3C=CC2CCCC3)n1 -0.772%
NS(=O)(=O)c1ccc(CCNC(=O)NC2CCCCC2)cc1 -0.391%
COc1cc(OC)c(C2=NOC(C(=O)Nc3c(C)n(C)n(-c4ccccc4)c3=O)C2)cc1Cl (centres undefined) -0.625%
CCCCc1ccc(S(N)(=O)=O)cc1 0.729%
COc1ccc2c(c1)C=CC1(O2)N(CCO)c2ccccc2C1(C)C (centres undefined) 1.4%
CC(/C=C/C1(O)C(C)CC(=O)CC1(C)C)OC1OC(CO)C(O)C(O)C1O (centres undefined) -0.525%
Cc1ccc(C(=O)N/C(=C/c2ccco2)C(=O)NCCc2c[nH]c3ccccc23)cc1C 2.98%
CCOc1ccc(C(=O)NCC(=O)N2CCN(c3ccc(C(F)(F)F)cn3)CC2)cc1 -6.9%
COc1ccccc1OCCNC(=O)C(CCSC)NC(=O)COc1ccccc1 (centres undefined) 1.86%
O=C(C1CCCO1)N(Cc1ccccc1)c1ccccc1 (centres undefined) -1.15%
O=C(Nc1ccn(CCCNCc2ccc3[nH]ccc3c2)c(=O)n1)OCc1ccccc1 1.87%
O=C(CNC(=O)c1ccc2ccccc2c1)Nc1ncccc1O -1.57%
COc1cc(C2/C(=C(\O)c3ccc4c(c3)CC(C)O4)C(=O)C(=O)N2c2nnc(C)s2)cc(OC)c1OC (centres undefined) -1.78%
COc1cc(S(=O)(=O)N2CCOCC2)ccc1NC(=O)COc1ccc(N(C)S(=O)(=O)c2ccc(C)cc2)cc1 -0.554%
O=S(=O)(NCc1ccccc1Cl)c1cnc[nH]1 0.727%
O=C(OCC(=O)N1CCN(C(=O)c2ccco2)CC1)c1c(Cl)cccc1Cl 0.768%
O=c1c2ccccc2ncn1CCc1ccncc1 1.49%
CCOc1ccc(S(=O)(=O)N/N=C(\C)c2ccc(Cl)c(Cl)c2Cl)cc1 1.98%
CN(C)C1=NC[C@H](Cc2ccccc2)N1CCc1ccc(F)cc1 0.95%
O=S(=O)(/N=C(/Nc1ccccc1)c1ccccc1)c1cccs1 0.387%
OCc1nc(CO)n(Cc2ccccc2)n1 -0.111%
COc1ccc(CCNC(=O)C(=O)NCC2OCCN2S(=O)(=O)c2ccc(OC)c(C)c2)cc1 (centres undefined) 1.39%
O=C(OCC(=O)N1CCCC1)c1ccc(Cl)nc1 1.02%
CCCCC(=O)Nc1nnc(S(=O)(=O)N(C)Cc2ccco2)s1 1.6%
CCn1cc(CN2CCCC(CNS(=O)(=O)Cc3ccccc3)C2)cn1 (centres undefined) 0.0333%
CCc1[nH]nc(C(=O)N2CCCC(CNS(=O)(=O)c3cccs3)C2)c1C (centres undefined) 0.235%
CCN1C(=O)CS/C1=N\c1nccs1 0.817%
O=C(c1cccs1)C1C(c2ccc(Br)cc2)NC(=S)NC1(O)C(F)(F)F (centres undefined) 1.75%
CCc1ccc(-c2cc(C(=O)NN3CCN(C)CC3)c3ccccc3n2)cc1 2.52%
Cc1oc(C(N)=O)cc1COc1ccc(C(N)=O)cc1 1.55%
O=C(CNCc1ccc(F)cc1)Nc1ccccc1-c1ccccc1 0.549%
S=C(NCC1CCCO1)N1CCN(c2ccc(Cl)c(Cl)c2)CC1 (centres undefined) -0.238%
COc1ccc(-c2nc3n(c2Br)CCC3)cc1 1.75%
O=C(Nc1cccc(Cl)c1)Nc1ccccc1NS(=O)(=O)c1cccs1 -1.4%
COc1ccccc1CNC(=O)COC(=O)c1cccs1 0.781%
COC(C[C@@H](O)C[C@@H](O)[C@H](C)OCc1ccccc1)OC -0.836%
N#Cc1ccccc1Sc1ccccc1C(=O)OCC(=O)NC1CCCCC1 -1.96%
O=C(CN(C(=O)c1nsc(Cl)c1Cl)c1cccc(F)c1)NC1CCCC1 0.211%
NC1=NC(=O)C2(COC(c3ccccc3Cl)OC2)S1 (centres undefined) 0.407%
Cn1c(=O)c([N+](=O)[O-])c(Oc2ccccc2)c2ccccc21 3.54%
COc1cc(CNCc2cccs2)cc(Br)c1OC -3.09%
O=S1(=O)CSCS(=O)(=O)C1 -3.39%
Cc1nn(C)c(C)c1C(C)NC(=O)c1ccc(OC2CCN(Cc3ccccn3)CC2)cc1 (centres undefined) -0.745%
Cc1cccc(N(Cc2ccccc2)C(=O)c2cc(S(=O)(=O)N3CCOCC3)ccc2F)c1 -2.98%
CCCCNC(=O)N(O)C1N(/N=C/c2ccc(N(C)C)cc2)C(=S)SC1(C)C (centres undefined) -0.992%
Cc1ccc(-c2csc(N(Cc3ccco3)C(=O)c3cccs3)n2)cc1 0.457%
c1cc(-n2cnnn2)ccc1NC1=NCCC1 -1.51%
CCc1ccccc1N(CC(=O)N1CCN(c2ccccc2F)CC1)S(C)(=O)=O 0.372%
O=C(CCn1c(=S)[nH]c2cc3c(cc2c1=O)OCO3)NCc1ccc(Cl)cc1 1.02%
Cc1cccc(C)c1NC1=NC(=S)N(c2ccc(N(C)C)cc2)C1(C)C -0.0411%
COC(=O)c1sc(C(F)(F)F)c(-c2ccccc2)c1S(=O)(=O)N(C)C -0.853%
CCOC(=O)c1nc(-c2ccc3c(c2)OCO3)[nH]c1C -1.03%
CC(=O)NC(CC(=O)Nc1nc(-c2ccccc2)c(C(C)=O)s1)c1ccccc1 (centres undefined) 0.222%
CON(C)S(=O)(=O)c1ccc2c(c1)NC(=O)C1CCCN21 (centres undefined) -2.05%
Cc1ccc(OCCCCc2c(C)n[nH]c2C)cc1 0.0918%
COC(=O)c1cc(S(=O)(=O)Nc2ccc(C)c(F)c2)c[nH]1 1.29%
O=c1cc(Cl)c2ccccc2n1-c1ccccc1 -0.318%
COc1ccc(C(=O)N2CCN(c3ccc(C(C)=O)cc3F)CC2)cc1S(=O)(=O)NC1CC1 0.384%
COc1ccc(C(C)NC(=S)NC2CCCCC2)cc1OC (centres undefined) -2.83%
CCOc1ccccc1NC(=O)COc1ccc(S(=O)(=O)N2CCCC2)cc1 -0.338%
COc1ccc(CCNC(=O)CCc2cn(C)c3ccccc23)c(OC)c1 1.21%
COc1ccc(-c2nc(CN3CCN(c4ncccn4)CC3)c(C)o2)cc1C 0.124%
COc1ccc(S(=O)(=O)N(CCCN2CCCC2=O)Cc2cc3c(C)ccc(C)c3[nH]c2=O)cc1 -2.49%
CCCCN(CC(=O)Nc1cccc(S(=O)(=O)N2CCCC2)c1)Cc1nc2ccccc2c(=O)[nH]1 0.255%
C=CCn1c(-c2ccccc2OCC)n[nH]c1=S -0.312%
Cc1ccc(NC2CCCN(C(=O)CCc3cn[nH]c3)C2)cc1C (centres undefined) 0.302%
CCCNC(=O)NCc1ccc(N2CCCC2=O)cc1 -1.59%
Cc1nn(-c2ccccc2)c(CC(C)(C)C(=O)O)c1C(=O)O 0.362%
O=C1c2ccccc2C(O)N1Cc1ccccc1Cl (centres undefined) -1.45%
Cc1cccc(-n2c(SCC(=O)Nc3cccc(S(=O)(=O)NC4=NCCCCC4)c3)nc3ccccc3c2=O)c1C 0.0416%
CN(C(=O)CC1C(=O)NCCN1Cc1ccc2ccccc2c1)C1CCOCC1 (centres undefined) 0.878%
COc1ccc(C(C)NC(=O)C2CCCC2)cc1 (centres undefined) -1.29%
O=C(NCCc1nnc2ccc(SCC(=O)N3CCOCC3)nn12)c1ccccc1 -3.67%
CCOC(=O)c1cnc2ccc(F)cc2c1Nc1ccc2c(c1)OCCO2 -0.0856%
Cc1ccc(NS(=O)(=O)c2c(C)[nH]c(=O)[nH]c2=O)cc1C -1.59%
CC1CCCCC1NCC(=O)Nc1ccccc1C(=O)Nc1ccccc1 (centres undefined) -1.88%
COCCn1c(SC(C)C(=O)NC2CC2)nnc1-c1cccc(C)c1 (centres undefined) -7.75%
COCC(C)n1c(C)cc(C(=O)COc2ccc(C)nc2[N+](=O)[O-])c1C (centres undefined) 1.15%
Cc1nnc(SC(C(=O)c2ccccc2)c2ccccc2)[nH]c1=O (centres undefined) 0.641%
COc1cccc(CN2C(=O)CCC2(C)C(=O)NC2CCCCCC2)c1 (centres undefined) 1.09%
COc1cccc2c1OCC(C(=O)NCc1ccc(Cl)cc1Cl)=C2 -2.22%
COc1ccc(CCNC(=O)CCC(=O)NC2CCCCC2)cc1OC 1.39%
CC(=O)Nc1ccc(NC(=O)C(C)OC(=O)C2CC(=O)N(CCc3ccccc3)C2)cc1 (centres undefined) -2.5%
CC1(C)CC(=O)C(C2=NC(C)(C)Cc3ccccc32)=C(O)C1 0.357%
COc1ccc(-n2nc3c(c2NC(=O)c2ccc(N4C(=O)CCC4=O)cc2)CSC3)cc1 2.36%
Brc1ccc(-c2n(-c3ccccn3)c3ccccc3[n+]2-c2ccccn2)cc1 3.32%
C=CCNC(=S)NNc1ncnc2sc3c(c12)CC(C)(C)OC3 -1.36%
Cc1ccc(S(=O)(=O)N2C3C=CC(C3)C2C(=O)O)cc1 (centres undefined) -7.35%
O=C(Cn1cnc2c(OCc3ccccc3)ncnc21)NCCCn1ccnc1 1.18%
CC(C)c1ccc(Nc2nnc(SCC(=O)c3nnc(-c4ccccc4)o3)s2)cc1 1.49%
Cc1cc(C(C)(C)C)cc(S(=O)(=O)Nc2ccc(C(=O)O)cc2)c1C 0.418%
Cc1ccc(SCC2=NNC(=O)C2)cc1 0.0205%
CC(C)C(NC(=O)c1c(F)cccc1F)C(=O)NCc1ccncc1 (centres undefined) -1.58%
Cc1ccc(N(C(=O)c2ccc(S(=O)(=O)N(C)C)cc2)C2C=CS(=O)(=O)C2)cc1 (centres undefined) 1.14%
COc1ccc(Cl)cc1NC(=O)CN(C)Cc1ccc(OC)c(OC)c1 -3.62%
CCOC(=O)N1CCC(NC(=O)Cn2cc3c(n2)CCCCC3)CC1 3.25%
CCCc1nc2oc3c(=O)[nH]cnc3c2c2c1COC(C)(C)C2 -0.359%
CCOC(=O)c1c(NC(C)=O)sc2c(O)c(Br)ccc12 -0.579%
Cc1ccc(C)c(NC(=O)COC(=O)CSc2ccccc2)c1 -0.511%
CCc1cc2c(=O)c(-c3nc4ccccc4n3C)c(CCCC(=O)O)oc2cc1OC(=O)C(C)(C)C -1.94%
O=C(CN1CCOCC1)Nc1c2c(nc3c1CCC3)CCC2 -2.33%
O=C(COC(=O)CNC(=O)C1CCCCC1)NCc1ccccc1 1.54%
CCCCc1nc(SCC(=O)Nc2nnc(C(C)C)s2)n[nH]1 -0.0356%
